Columns and labels:
Format in all cases: functional
[1] = test system: Plasmodium falciparum; assay: GSK_TCMDC: Inhibition of Plasmodium falciparum 3D7 in whole red blood cells, using parasite LDH activity as an index of growth. Test compounds present at 2uM
[2] = test system: Plasmodium falciparum; assay: GSK_TCMDC: Inhibition of Plasmodium falciparum Dd2 in whole red blood cells, using parasite LDH activity as an index of growth. Test compounds present at 2uM
[3] = test system: HepG2; assay: GSK_TCMDC: Percent inhibition of human HepG2 cell line. Test compounds present at 10uM.

Compound	Inhibition [1] [%]	Inhibition [2] [%]	Inhibition [3] [%]
COc1nc2c(CCN3CC[C@H](NCc4cc(C#N)c5c(c4)CCO5)[C@H](O)C3)ccnc2cc1F	99	71	31
Br.CC1(C)NC(N)=NC(=N)N1OCCSc1ccc(Cl)c(Cl)c1	96	95	65
CCN(CCCN1CCCCC1)c1cc(C)nc(Nc2ccc(Oc3ccccc3)cc2)n1.O=C(O)C(F)(F)F	100	99	50
CCOc1ccc2nc(C)cc(N/N=C/c3ccccc3[N+](=O)[O-])c2c1	100	99	91
Br.CN(C)CCCOc1ccc(-c2csc(NC(=N)NCc3ccccc3)n2)cc1	100	97	57
Cc1ccc(NC(=O)c2cccc(CN3CCCN(Cc4cccc(O)c4)CC3)c2)cc1F.O=C(O)C(F)(F)F	99	45	20
CN1CCN(CC(=O)Nc2cccc(-c3cccc(-c4nc5ccccc5[nH]4)c3)c2)CC1	90	27	11
COc1ccc2nc3cc(Cl)ccc3c(NCCNCC(O)CO)c2n1.Cl (centres undefined)	100	100	12
CS(=O)(=O)N(c1ccccc1)c1cc(C(=O)N[C@@H](Cc2ccccc2)[C@H](O)CNC2CC2)cc(N2CCCC2=O)c1	100	98	1
CCCOc1ccc(C(=O)Nc2nonc2-c2ccc(OC)c(OC)c2)cc1	99	97	0
Br.C=CCc1cccc(C)c1OCCCON1C(=N)N=C(N)NC1(C)C	94	95	65
O=C(Nc1cccc(-c2nn3ccccc3c2-c2ccnc(Nc3cccc(F)c3)n2)c1)c1c(F)ccc(F)c1Cl	93	38	41
CCOC(=O)c1ccc(Nc2cc(Nc3ccc(C(=O)OCC)cc3)nc(C)n2)cc1	99	33	4
COc1ccc2ccccc2c1CCCCN1CCN(CC(c2ccc(F)cc2)N2CCC2)CC1.O=C(O)C(F)(F)F (centres undefined)	98	51	51
COc1ccc2nccc(N3CCC(NCCNCc4ccc5c(n4)NC(=O)CS5)C3)c2n1.Cl (centres undefined)	100	5	0
CC(C)(CNC(=O)/C=C/c1ccc(C(F)(F)F)cc1)CNc1cc(=O)c2ccccc2[nH]1	95	27	0
CCn1c(Sc2ccc(C#N)c([N+](=O)[O-])c2)nnc1-c1cccc(Cl)c1	95	88	0
CN(C)c1ccc2c(c1)Sc1cc(N(C)C)ccc1N2C(=O)c1cccc(C(=O)O)c1	99	73	8
CCCCOC(=O)C1=C(C)NC2=C(C(=O)CCC2)C1c1ccc(OC)c(Br)c1 (centres undefined)	93	87	5
Cl.N#Cc1ccc2c(c1)CCN(CCC1CCC(NC(=O)c3cc4ccc(Cl)cc4[nH]3)CC1)C2 (centres undefined)	100	0	5

Compound	Inhibition [1] [%]	Inhibition [2] [%]	Inhibition [3] [%]
COc1ccc2ncc(F)c([C@@H](O)CN3CCC(NCc4cc(C#N)c5c(c4)CCO5)CC3)c2n1	92	50	15
CC(C)N1CCN(C(CN2CCN(CCCOc3ccccc3-c3ccccc3)CC2)c2ccc(F)cc2)CC1.Cl (centres undefined)	100	96	98
Oc1ccccc1CN(CCCN(Cc1ccccn1)Cc1ccccc1O)Cc1ccccn1	92	92	64
Cc1cccc2nc(-c3ccc(-c4cccc(CNCCc5ccncc5)c4)cc3)[nH]c12.O=C(O)C(F)(F)F	100	95	28
OC(CNCc1ccccc1OCc1ccccc1)c1cccc(Cl)c1 (centres undefined)	100	100	0
COc1cccc(-c2cc(C(F)(F)F)n3ncc(C(=O)Nc4cc(Cl)ccc4O)c3n2)c1	99	99	0
CN1CCCC(CN2CCN(Cc3cccc(-c4ccc(-c5nc6ccccc6[nH]5)cc4)c3)CC2)C1.O=C(O)C(F)(F)F (centres undefined)	100	100	73
Cc1cccc2nc(-c3ccc(-c4ccc(CNCc5ccc(CN)cc5)cc4)s3)[nH]c12.O=C(O)C(F)(F)F	100	85	4
O=C1NC(=S)N/C1=C/C=C/c1ccc([N+](=O)[O-])o1	82	30	7
CCC(C)c1ccc(NC(=O)c2ccc(S(=O)(=O)Nc3ccc(OC)c(N4CCN(CC5CC5)CC4)c3)cc2)cc1.O=C(O)C(F)(F)F (centres undefined)	94	17	24
N=C(N)NN=CC(=O)Nc1ccc(Cl)cc1.O=S(=O)(O)O	100	2	5
CS(=O)(=O)c1ccc(CNCc2cccc(-c3cccc(-c4nc5ccccc5[nH]4)c3)c2)cc1.O=C(O)C(F)(F)F	100	47	3
CC(O)C1CCCCN1C(=O)c1ccc(-c2ccc(-c3nc4ccccc4[nH]3)s2)cc1 (centres undefined)	100	98	33
COc1cc2nc(N3CCC(c4ccccc4)CC3)nc(NCc3ccc(=O)[nH]c3)c2cc1OC	100	58	12
Oc1cccc(-c2nc3cc(C4=NC5CCCCC5N4)ccc3[nH]2)c1 (centres undefined)	94	99	3
CC1Cc2ccccc2N1CC(=O)Nc1cc(C(F)(F)F)ccc1-n1cncn1 (centres undefined)	97	97	17
c1ccc(-c2ccc(-c3nc4ccccc4[nH]3)cc2)cc1	93	83	10
CCCC(C)Nc1nc(C)cc(N[C@@H](CC(C)C)C(=O)NCCOc2ccccc2)n1.O=C(O)C(F)(F)F (some centres undefined)	93	28	15
O=C(CCCc1ccccc1)Nc1cccc(N2CCC(N3CCN(c4ccccc4O)CC3)CC2)c1	98	41	31
COc1ccc(CN(C)CCOc2ccc(NC(=O)c3cccc4c(=O)c5cc(SC)ccc5[nH]c34)cc2)cc1OC	96	98	67

Compound	Inhibition [1] [%]	Inhibition [2] [%]	Inhibition [3] [%]
CN(CC1CCC(NC(=O)/C=C/c2ccc(Cl)c(Cl)c2)CC1)C1CCC(c2c[nH]c3ccccc23)CC1 (centres undefined)	99	53	53
O=C(Nc1cc(Cl)cc(Cl)c1)Nc1ccccc1C(=O)NC1CCCCC1	100	100	12
FC(F)(F)c1cccc(-c2cc(NCCCn3ccnc3)nc(-c3ccncc3)n2)c1	100	100	50
N#CN1CC[C@H](CS(=O)(=O)c2cccc(Br)c2)C1	88	74	8
CCC(CC)(CCC#N)CN(C[C@@H](O)[C@H](Cc1ccccc1)NC(=O)OC(C)(C)C)S(=O)(=O)c1ccc(OC)cc1	82	66	0
CCCCCCn1c(Sc2ccc(C#N)c([N+](=O)[O-])c2)nnc1-c1cccs1	97	60	26
COc1ccccc1N1CCN(C(C(=O)NCc2ccc(C)cc2)c2ccc(C)cc2)CC1 (centres undefined)	92	79	12
CC(=O)Oc1ccc(C(=O)Oc2ccccc2C#CC#N)cc1OC(C)=O	93	61	23
O=C(/C=C/c1ccc(Cl)c(Cl)c1)NCCCCCN1CCCN(C(=O)Nc2ccc(Cl)c(C(F)(F)F)c2)CC1	100	16	35
CCOC(=O)Nc1cc(-c2csc(N=C(N)N)n2)cc([N+](=O)[O-])c1	100	88	12
CC(C)NCc1ccc(-c2cccc(NC(=O)c3ccc(F)cc3)c2)cc1.O=C(O)C(F)(F)F	91	7	28
CCNc1cc(C(=O)N[C@@H](Cc2ccccc2)[C@H](O)CN[C@H]2CCc3ccccc32)cc(N2CCCC2=O)c1	98	99	8
Cl.c1cc2[nH]c(CCCCCc3nc4cc(C5=N[C@@H]6CCCC[C@@H]6N5)ccc4[nH]3)nc2cc1C1=N[C@@H]2CCCC[C@@H]2N1	96	98	8
CCCOc1ccc(NC(=O)c2cccs2)cc1Cl	88	86	1
O=C(Nc1cccc(CN2CCN(C(=O)c3cccc(F)c3)CC2)c1)c1cccs1.O=C(O)C(F)(F)F	95	95	17
CN(C)CCNC(=O)NC1CN(c2ncnc3cc(-c4ccccc4)sc23)C1.O=C(O)C(F)(F)F	100	39	7
CC(C)N(C(=O)CSc1nc2cc(Cl)ccc2c(=O)n1Cc1ccccc1)C(C)C	100	97	0
COc1ccc2c(c1C1CCN(CCCCNC(=O)c3ccc(-c4ccc(Cl)cn4)cc3)CC1)CCCC2	90	49	29
